Experiments:
NKX2-5 [1] = target: NKX2-5 (Homo sapiens, UniProt P52952 125-210, R139K); experiment: PBM; 200 nM protein, PBS; details: dsDNA, one strand shown
NKX2-5 [2] = target: NKX2-5 (Homo sapiens, UniProt P52952 125-210); experiment: PBM; 200 nM protein, PBS; details: dsDNA, one strand shown
Chain of NKX2-5 (Homo sapiens, UniProt P52952 125-210) (P52952 125-210): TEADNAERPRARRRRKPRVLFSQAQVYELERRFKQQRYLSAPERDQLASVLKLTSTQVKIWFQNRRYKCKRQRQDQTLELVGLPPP

Chain of NKX2-5 (Homo sapiens, UniProt P52952 125-210, R139K) (P52952 125-210 R139K): as the sequence (P52952 125-210) above, with R15K counted along it

| Sequence | binding signal (NKX2-5 [1]) | binding signal (NKX2-5 [2]) |
| --- | --- | --- |
| GCTGCGAC | 8.9 upbm affinity estimate (log intensity, higher = more binding, comparable within an allelic series) | 8.94 upbm affinity estimate (log intensity, higher = more binding, comparable within an allelic series) |
| GCAAAGTA | 10.7 upbm affinity estimate (log intensity, higher = more binding, comparable within an allelic series) | 10.8 upbm affinity estimate (log intensity, higher = more binding, comparable within an allelic series) |
| CCTCTCGA | 11.2 upbm affinity estimate (log intensity, higher = more binding, comparable within an allelic series) | 11.3 upbm affinity estimate (log intensity, higher = more binding, comparable within an allelic series) |
| CTCTTATC | 11.5 upbm affinity estimate (log intensity, higher = more binding, comparable within an allelic series) | 11.4 upbm affinity estimate (log intensity, higher = more binding, comparable within an allelic series) |
| ACTCTACT | 10.7 upbm affinity estimate (log intensity, higher = more binding, comparable within an allelic series) | 10.8 upbm affinity estimate (log intensity, higher = more binding, comparable within an allelic series) |
| ATAAGATG | 10.5 upbm affinity estimate (log intensity, higher = more binding, comparable within an allelic series) | 10.6 upbm affinity estimate (log intensity, higher = more binding, comparable within an allelic series) |
| ACCGCGGC | 8.83 upbm affinity estimate (log intensity, higher = more binding, comparable within an allelic series) | 8.84 upbm affinity estimate (log intensity, higher = more binding, comparable within an allelic series) |
| CTCATAAG | 10.8 upbm affinity estimate (log intensity, higher = more binding, comparable within an allelic series) | 10.9 upbm affinity estimate (log intensity, higher = more binding, comparable within an allelic series) |
| CCTGGGCA | 8.92 upbm affinity estimate (log intensity, higher = more binding, comparable within an allelic series) | 9.12 upbm affinity estimate (log intensity, higher = more binding, comparable within an allelic series) |
| GCCGACCC | 8.84 upbm affinity estimate (log intensity, higher = more binding, comparable within an allelic series) | 8.81 upbm affinity estimate (log intensity, higher = more binding, comparable within an allelic series) |
| ACCACTCT | 11.3 upbm affinity estimate (log intensity, higher = more binding, comparable within an allelic series) | 11.2 upbm affinity estimate (log intensity, higher = more binding, comparable within an allelic series) |
| CCTGGCAG | 8.78 upbm affinity estimate (log intensity, higher = more binding, comparable within an allelic series) | 8.78 upbm affinity estimate (log intensity, higher = more binding, comparable within an allelic series) |
| AGCACTAG | 10.6 upbm affinity estimate (log intensity, higher = more binding, comparable within an allelic series) | 10.6 upbm affinity estimate (log intensity, higher = more binding, comparable within an allelic series) |
| CCCCAACG | 8.6 upbm affinity estimate (log intensity, higher = more binding, comparable within an allelic series) | 8.67 upbm affinity estimate (log intensity, higher = more binding, comparable within an allelic series) |
| ACACTCTG | 10.6 upbm affinity estimate (log intensity, higher = more binding, comparable within an allelic series) | 10.5 upbm affinity estimate (log intensity, higher = more binding, comparable within an allelic series) |
| CACGTCCC | 8.94 upbm affinity estimate (log intensity, higher = more binding, comparable within an allelic series) | 8.96 upbm affinity estimate (log intensity, higher = more binding, comparable within an allelic series) |
| CACAGCCC | 9.06 upbm affinity estimate (log intensity, higher = more binding, comparable within an allelic series) | 9.02 upbm affinity estimate (log intensity, higher = more binding, comparable within an allelic series) |

| Sequence | binding signal (NKX2-5 [1]) | binding signal (NKX2-5 [2]) |
| --- | --- | --- |
| CGGCGAAC | 8.65 upbm affinity estimate (log intensity, higher = more binding, comparable within an allelic series) | 8.62 upbm affinity estimate (log intensity, higher = more binding, comparable within an allelic series) |
| TATGAAGA | 10.8 upbm affinity estimate (log intensity, higher = more binding, comparable within an allelic series) | 10.7 upbm affinity estimate (log intensity, higher = more binding, comparable within an allelic series) |
| CCGAGCCA | 9.01 upbm affinity estimate (log intensity, higher = more binding, comparable within an allelic series) | 9.05 upbm affinity estimate (log intensity, higher = more binding, comparable within an allelic series) |
| CGGCGTAC | 8.9 upbm affinity estimate (log intensity, higher = more binding, comparable within an allelic series) | 8.89 upbm affinity estimate (log intensity, higher = more binding, comparable within an allelic series) |
| CCGCAGTC | 8.8 upbm affinity estimate (log intensity, higher = more binding, comparable within an allelic series) | 8.72 upbm affinity estimate (log intensity, higher = more binding, comparable within an allelic series) |
| ATCCTTAG | 10.5 upbm affinity estimate (log intensity, higher = more binding, comparable within an allelic series) | 10.5 upbm affinity estimate (log intensity, higher = more binding, comparable within an allelic series) |
| AACGGTGG | 9.06 upbm affinity estimate (log intensity, higher = more binding, comparable within an allelic series) | 8.98 upbm affinity estimate (log intensity, higher = more binding, comparable within an allelic series) |
| CCGTCCCG | 8.71 upbm affinity estimate (log intensity, higher = more binding, comparable within an allelic series) | 8.66 upbm affinity estimate (log intensity, higher = more binding, comparable within an allelic series) |
| GGCTCTTA | 11.7 upbm affinity estimate (log intensity, higher = more binding, comparable within an allelic series) | 11.6 upbm affinity estimate (log intensity, higher = more binding, comparable within an allelic series) |
| CTAGTACA | 10.5 upbm affinity estimate (log intensity, higher = more binding, comparable within an allelic series) | 10.6 upbm affinity estimate (log intensity, higher = more binding, comparable within an allelic series) |
| CACTGCCG | 9 upbm affinity estimate (log intensity, higher = more binding, comparable within an allelic series) | 8.89 upbm affinity estimate (log intensity, higher = more binding, comparable within an allelic series) |
| ATAAGTGA | 12.2 upbm affinity estimate (log intensity, higher = more binding, comparable within an allelic series) | 12 upbm affinity estimate (log intensity, higher = more binding, comparable within an allelic series) |
| CCCGTAGC | 8.54 upbm affinity estimate (log intensity, higher = more binding, comparable within an allelic series) | 8.55 upbm affinity estimate (log intensity, higher = more binding, comparable within an allelic series) |
| CACAGCCG | 8.68 upbm affinity estimate (log intensity, higher = more binding, comparable within an allelic series) | 8.68 upbm affinity estimate (log intensity, higher = more binding, comparable within an allelic series) |
| CCACTAGA | 11.3 upbm affinity estimate (log intensity, higher = more binding, comparable within an allelic series) | 11.2 upbm affinity estimate (log intensity, higher = more binding, comparable within an allelic series) |
| AAGTAGGG | 10.9 upbm affinity estimate (log intensity, higher = more binding, comparable within an allelic series) | 10.9 upbm affinity estimate (log intensity, higher = more binding, comparable within an allelic series) |
| CCGGGCCA | 9.01 upbm affinity estimate (log intensity, higher = more binding, comparable within an allelic series) | 8.94 upbm affinity estimate (log intensity, higher = more binding, comparable within an allelic series) |

— PMC11006913
